# ALDH1A1 block – qHTS Assay for Inhibitors of Aldehyde Dehydrogenase 1 (ALDH1A1). Aldehyde dehydrogenase 1A1 (Homo sapiens), P00352. Purified ALDH1A1, NADH fluorescence, propionaldehyde substrate. Potency, µM (doses to about 75.3 µM), for inactives: top-dose activity, negative = inhibition, most hits filed as inhibitors. 220,000 compounds, 7.3% hits. AID 1030, 2008;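 note: potency is the fitted concentration of half-maximal effect; plate controls were no enzyme wells and a reference inhibitor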
# HPGD block – qHTS Assay for Inhibitors of HPGD (15-Hydroxyprostaglandin Dehydrogenase). 150,000 compounds, 4.3% hits. AID 894, 2007. purified HPGD, NADH fluorescence kinetic, PGE2 substrate. Potency, µM, without a hit: at the top dose activity change, negative = inhibition, hits mostly inhibitors. 15-hydroxyprostaglandin dehydrogenase [NAD(+)] (Homo sapiens), P15428; note: potency is the fitted concentration of half-maximal effect
# Target sequence (P15428 whole entry, looked up): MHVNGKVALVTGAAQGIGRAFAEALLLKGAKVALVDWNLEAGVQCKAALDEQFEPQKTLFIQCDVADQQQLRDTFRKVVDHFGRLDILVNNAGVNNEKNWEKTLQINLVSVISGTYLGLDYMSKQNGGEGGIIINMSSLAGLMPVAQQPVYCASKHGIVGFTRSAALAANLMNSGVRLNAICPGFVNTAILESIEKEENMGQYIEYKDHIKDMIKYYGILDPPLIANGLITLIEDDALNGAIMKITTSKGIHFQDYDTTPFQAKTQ
#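 20 nM HPGD preincubated 15 min at room temperature with compound in 50 mM Tris-HCl pH 8, 0.01% Tween 20. Started with 1 mM NAD+ and 30 uM prostaglandin E2; NADH fluorescence (360/450 nm) read 5 times over 30-s intervals, last minus first.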
# IMPase cell inh – qHTS Assay for Identifying the Cell-Membrane Permeable IMPase Inhibitors. AID 901, 2007. CHO-M1 cells, IP1 accumulation, HTRF TR-FRET ratio. 120,000 tested, under 10 active. inhibition (IP1 accumulation), % at 46.1 µM; active = well fitted curve in the direction sought with a large enough effect in the signal ratio, not every such curve was filed as active; inconclusive = small, poorly fitted or top-dose-only effect, or a change in a side signal; inactive = no such curve, though single readings can be large or run the other way; the % refers to the signal ratio;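 note: cells stimulated with carbachol in lithium chloride buffer; plate controls were DMSO basal wells for no effect and reference inhibitor wells for full effect; higher means more IMPase inhibition seen as more IP1 and lower FRET ratio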
#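 Elevated IP1 in lysates lowers TR-FRET signal (665/620 ratio and 620 channel reported). Cells were CHO-M1, given carbachol (50 uM as added) plus 50mM LiCl, pH 7.4, 30 min, 37C; compounds titrated up to 46 uM; AC50 by Hill equation.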
# * marks the source's active call; other numbers are inactive results; ? = inconclusive; . = no result shown; [ ] = dose if it differs, or a comment. Compounds with a hit are over-represented: about 9% of the library has one in this group of screens. Unless noted, calls come from the whole dose curve; as a rule, active = well fitted inhibition curve with a large enough effect (not every such curve was filed as active); inconclusive = small, poorly fitted or top-dose-only effect, or another doubt; inactive = no such curve, though single readings can be large or run the other way. Unless noted, % is set by controls: 0 for no effect and ±100 for the full control effect.
SMILES,ALDH1A1 block,HPGD block,IMPase cell inh
COC(=O)/C=C/C(=O)N1CCN(c2cccc(Cl)c2)CC1,10µM*,-2%,.
CN1CCN(C(=O)C2=C[C@@H](c3ccccc3)C[C@@H](OCc3ccc(CO)cc3)O2)CC1,13µM*,.,.
N=c1ccn2c(n1)O[C@@H]1[C@H](O)[C@H](CO)O[C@@H]12,21%,-1%,-1
COC(=O)N1CCC[C@@]2(CCN(c3ncccn3)C2)C1,-13%,-19%,.
CN(CCc1ccccn1)c1ccc2c(c1)Cc1ccccc1-2,-2%[13.5 µM],-10%,.
CCOC(=O)C1=C(c2ccccc2)NC(=S)NC1c1ccc(Cl)c([N+](=O)[O-])c1 (centres undefined),0.71µM*,-24%,.
CC1=CC(=O)NS(=O)(=O)O1,7%,-7%,.
Cc1cc(C(=O)OCn2nnc3ccccc3c2=O)c(C)o1,-7%,-6%,0
Cc1nc2sccn2c(=O)c1Br,-2%,-15%,3
CCCn1c(SCC(=O)c2ccc3c(c2)OCCO3)nnc1-c1ccco1,-6%,-3%,7
Cc1ccccc1OCC(=O)N1N=C(C(F)(F)F)CC1(O)C(C)(C)C (centres undefined),14µM*,-11%,0
O=C(N/N=C\c1ccc(Sc2ccccn2)o1)c1cccc(Br)c1,-7%,-24%,9
Cc1csc(NC(=O)[C@@H]2CCCN2C(=O)c2cccs2)n1,5%,.,.
Cc1ccc(NCc2n[nH]c(=S)n2-c2ccccc2)c(C)c1,11%,.,.
O=C(COC(=O)C1CC(=O)N(Cc2ccco2)C1)c1ccc(OC(=O)c2ccco2)cc1 (centres undefined),1.6µM*,18µM*,5
CCN(CC)CC(=O)c1ccc(-c2ccccc2)cc1,?,-26%,-2
CC(=C1C(=O)c2ccccc2C1=O)N1CCN(Cc2ccccc2)CC1,10µM*,2%,0
COc1ccc(NS(=O)(=O)c2cc(C)ccc2C)cc1,0.56µM*,14µM*,-8
CCOc1ccc(CNc2ccc(CNc3ncn[nH]3)cc2)cc1,-1%,.,.
C/C(CC(=O)NC(C)(C)C)=N\NC(=O)COc1ccc(C)cc1Br,14µM*,.,.
O=C(NC1CCN(Cc2ccccc2)CC1)c1ccc(N2CC3CC(C2)c2cccc(=O)n2C3)c([N+](=O)[O-])c1 (centres undefined),2%,.,.
COC(=O)c1ccccc1NC(=O)COC(=O)CSc1nnc(N)s1,-7%,.,.
O=C(Nc1ccc(S(=O)(=O)N2CCOCC2)cc1)c1ccc(=O)[nH]c1,1%,.,.
CC1(C)CC2CC(C)(CN2C(=O)COc2cccc3ccccc23)C1 (centres undefined),4%,32µM*,2
Cn1nc(C(=O)NC2CCCCC2)c2ccccc2c1=O,?,-9%,0
SMILES,ALDH1A1 block,HPGD block,IMPase cell inh
NC(=O)c1ccc(NC(=O)C2CCCO2)cc1 (centres undefined),-8%,?,-2
Cc1ccc(NC(=O)CN2C(=O)S/C(=C\c3cccn3-c3cccc(C(=O)O)c3)C2=O)cc1C,2%,.,.
CCCNC(=O)c1nnsc1S(=O)(=O)c1ccc(Cl)cc1,20µM*,.,.
Cc1ccc(C(=O)Oc2ccc(C(=O)COC(=O)C3CC(=O)N(Cc4ccco4)C3)cc2)cc1 (centres undefined),25µM*,?,?
COc1cc(OC)cc(C(=O)Nc2ccc(S(=O)(=O)Nc3cc(C)nc(C)n3)cc2)c1,5µM*,-28%,-3
CC1Cc2ccccc2N1C(=O)CSc1nnnn1C(C)C (centres undefined),28µM*,-6%,-2
COc1ccc(CN=Cc2c(O)[nH]c3ccccc23)cc1,-2%,.,.
C/C(CC(=O)Nc1ccc(OCc2ccccc2)cc1)=N\NC(=O)C(=O)Nc1cccc(C)c1,-3%,-5%,.
C/C1=C/CC(C)(C)/C=C/C/C(C)=C/CC1,4%,-9%,.
Cc1ccc(-c2nc(CSCC(=O)N3CCN(C(=O)c4ccco4)CC3)c(C)o2)cc1,22µM*,-15%,5
COC(=O)CC1C2(C)CC34OC5(C)O[C@@]6(C7/C(=C(/OC)C(C)C)C(=O)OC(c8ccoc8)[C@@]7(C)C(OC(=O)C(C)C)C(OC)[C@]6(O5)[C@@]13C)C(OC)[C@]4(OC)C2OC(C)=O (some centres undefined),3%,-9%,.
CN(C)c1ccc(CNC(=O)c2ccc(CNc3c(N4CCCCC4)c(=O)c3=O)cc2)cc1,28µM*,22µM*,5
CCOC(=O)C1(Cc2ccccc2)CCCN(Cc2ccc(OCC)c(CO)c2)C1 (centres undefined),5%,.,.
O=C(CSc1nnc2scc(-c3ccc(Cl)cc3)n12)Nc1ccc(F)cc1,.,.,-5
CCOc1ccc(N2CC(=O)N/C2=N\c2nc(C)cc(C)n2)cc1,9%,-4%,-5
CN(Cc1cnccn1)Cc1c(C(=O)N2CCc3ccccc3C2)nc2ccc(Cl)cn12,18µM*,.,.
CCCCN(CC)C(=O)CSc1nc2c(sc(=S)n2-c2ccc(OCC)cc2)c(=O)[nH]1,0%,.,.
Cn1cccc1C(=O)N1CCC[C@@]2(CCN(c3ncccn3)C2)C1,-13%,-11%,.

# Compound activity from PubChem.
